FXIIa inh mix – human factor XIIa inhibitors, primary screen, biochemical, pooled compound mixtures, fluorogenic substrate; Coagulation factor XII (Homo sapiens), P00748; purified FXIIa; inhibition, % at 5 µM; 0.2% of 62,000 active;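 also: 0% = enzyme without compound and 100% = no enzyme blank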
TNAP act DEA – human TNAP enzyme activators, primary screen, biochemical, luminescent, intermediate phosphate acceptor level. purified TNAP, CDP-star luminescence, 100 mM DEA, 30 min; hits give high values; scale: 0 levamisole-inhibited, 1 vehicle-only enzyme. activation factor at 20 µM. 64,000 tested, under 10 active;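 active = activation factor of at least 2 at 20 µM, relative to controls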
HePTP inhibitor – inhibitors of human HePTP phosphatase, primary screen, biochemical, absorbance, leukemia target; recombinant HePTP phosphatase activity, OD absorbance; 0.64% of 110,000 active; inhibition, % at 20 µM; Tyrosine-protein phosphatase non-receptor type 7 (Homo sapiens), P35236; in the data active = inhibition above about 50%;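 also: plate controls were vehicle for no effect and reference inhibitor for full effect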
D1 allo mod – D1 CRE-luciferase signal change, two-sided – cell-based, HEK293 D1, dopamine EC30, D1 allosteric modulator project, primary screen. dopamine EC30 potentiation; actives deviate in either direction. B-score at 10 µM. 5.9% of 58,000 active;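 active = luminescence count or its row- and column-corrected plate score outside the 99.7% band of the plate's sample wells, on either side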
Calb biofilm kill – clotrimazole potentiators killing Candida biofilms, primary screen, with clotrimazole, Alamar Blue; C. albicans biofilm + clotrimazole; AID 834, 2007; inhibition, % at 6 µM; 0.14% of 85,000 active;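 active = inhibition above 20%; inactive = inhibition below 20%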;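 also: preformed 24 hr biofilms exposed to compound for 48 hr; 0% = biofilm without compound and 100% = blank killed by clotrimazole plus chlorhexidine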
FXIa inh mix – FXIa protease inhibitors in compound pools, primary screen, biochemical, 10-compound mixtures. purified FXIa, fluorogenic substrate, pooled mixtures. 0.19% of 62,000 active. AID 680, 2007. inhibition, % at 5 µM. Coagulation factor XI (Homo sapiens), P03951;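 also: each value is inhibition by a whole ten-compound pool holding the compound; 0% = enzyme with no mixture and 100% = wells lacking enzyme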
Target sequence (P03951 19-387 limits assumed): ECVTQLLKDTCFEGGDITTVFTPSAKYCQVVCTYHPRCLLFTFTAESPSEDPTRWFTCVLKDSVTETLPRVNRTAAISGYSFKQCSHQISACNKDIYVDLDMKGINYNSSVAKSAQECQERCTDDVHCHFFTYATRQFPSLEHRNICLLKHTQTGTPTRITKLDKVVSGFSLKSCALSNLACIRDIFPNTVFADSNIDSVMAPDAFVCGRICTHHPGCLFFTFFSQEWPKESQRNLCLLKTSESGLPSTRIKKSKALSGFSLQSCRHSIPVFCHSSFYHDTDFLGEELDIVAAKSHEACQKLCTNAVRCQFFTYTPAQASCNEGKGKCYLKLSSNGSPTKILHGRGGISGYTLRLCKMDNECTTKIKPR
Target sequence (P03951 388-625 limits assumed): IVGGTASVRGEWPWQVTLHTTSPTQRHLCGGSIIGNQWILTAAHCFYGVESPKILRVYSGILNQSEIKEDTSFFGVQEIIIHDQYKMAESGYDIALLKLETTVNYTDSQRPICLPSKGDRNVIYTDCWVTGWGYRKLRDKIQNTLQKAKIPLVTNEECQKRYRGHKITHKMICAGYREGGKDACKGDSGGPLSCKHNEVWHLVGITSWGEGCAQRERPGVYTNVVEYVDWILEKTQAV
The depositor's hits bear a star; nt = no result given. Many of the other results were omitted from the sample, so hits are more common in it than they were. Rule as the data show it, unless noted: active = inhibition above about 20% (passing the limit was not always enough); inactive = the rest.

SMILES | FXIIa inh mix | TNAP act DEA | HePTP inhibitor | D1 allo mod | Calb biofilm kill | FXIa inh mix
O=C(NCCc1ccccc1)NC1CCCCC1 | -15.2 | 0.9 | 4.7 | -2.46* | 3.5 | 18.5
CCC1=NN2C(=N)/C(=C/c3ccc(OCc4ccc(Br)cc4)c(OC)c3)C(=O)N=C2S1 | nt | nt | 100.6* | nt | nt | nt
Cc1ccc(-c2nnc(Nc3ccccc3)o2)cc1 | -16.3 | 0.9 | -0.5 | -4.19* | nt | -3.0
CC1(C)Cc2c(sc3nc(SCC#N)n(C4CCCCC4)c(=O)c23)CO1 | nt | 1 | 1.5 | 25.7* | 4.7 | nt
CCOn1c(=O)c(-c2cc3ccccc3o2)[n+]([O-])c2ccccc21 | -13.4 | 0.9 | 1.8 | 2.4 | 9.9 | 24.4*
O=C(O)CCCCCN1C(=O)C(=O)/C(=C(/O)c2ccc([N+](=O)[O-])cc2)C1c1ccc(O)cc1 (stereo unspecified) | nt | nt | 3.6 | nt | nt | nt
Cc1cc2cc(CCNC(=O)c3c(-c4ccccc4Cl)noc3C)c(=O)[nH]c2cc1C | -1.5 | 0.9 | -2.1 | -3.74* | 3.4 | -1.4
OC(COc1ccccc1Cl)CN1CCN(CC(O)COc2ccccc2Cl)CC1 (stereo unspecified) | 8.0 | 0.9 | -1.7 | -6.27* | -2.5 | 0.1
Cc1c(CCC#N)c(N2CCCCC2)n2c(nc3ccccc32)c1C#N | nt | 0.9 | 3.9 | 3 | -3.4 | nt
Cn1c(CN2CCCCC2)c(C#N)c2ccccc21 | -1.2 | 0.9 | -6.1 | -2.19* | -3.2 | 3.9
O=C(N/N=C/c1ccc([N+](=O)[O-])cc1)c1cc(C23CC4CC(CC(C4)C2)C3)[nH]n1 | nt | nt | 9.5 | nt | nt | nt
O=C(Nc1cccnc1)c1ccc(Oc2ccccc2)cc1 | 1.0 | 0.8 | -1.5 | -6.38* | -5.2 | 8.0
O=C(NCc1ccc2c(c1)OCO2)c1cccc(N2CCCC2=O)c1 | 27.4* | 1 | 3.8 | 0 | 5.9 | 4.5
NS(=O)(=O)c1ccc(NC(=S)NC(=O)c2ccccc2)cc1 | nt | nt | 7.4 | nt | nt | nt
O=c1ccnc2c1c(-c1ccccc1)nc1[nH]onc12 | nt | nt | 9.4 | nt | nt | nt
CCOC(=O)C(C)Oc1cc2oc(=O)c(CC)c(C)c2cc1CC (stereo unspecified) | nt | nt | -4.1 | nt | nt | nt
CCOC(=O)C1=C(C)NC(SCC(=O)Nc2cc(C)on2)=C(C#N)C1c1cccs1 (stereo unspecified) | 6.4 | 1 | -0.6 | -5.28* | -2.0 | -1.1
Cc1cc(C)cc(N2CCCn3c2nc2c3c(=O)n(CCN3CCOCC3)c(=O)n2C)c1 | 13.0 | 0.9 | 11.3 | -0.264 | 2.6 | 22.7*
COC(=O)c1ccc(/C=C2/C=C(c3ccc(Br)cc3)OC2=O)cc1 | nt | nt | -0.7 | nt | nt | nt
O=C1NC(=S)N/C1=C/c1cc(Br)c(O)c(I)c1 | nt | nt | 0.8 | nt | nt | nt
CCOc1ccccc1OCCCCCc1c(C)n[nH]c1C | -5.7 | 1.1 | 5.4 | -2.42* | -5.2 | -7.6
CC(=O)c1cccc(NC(=O)c2nccnc2C(=O)O)c1 | 2.5 | 0.9 | 4.5 | -3.49* | 1.0 | 3.7
CCOC(=O)c1ccc(N2NC(=O)/C(=C/c3cc(Br)ccc3O)C2=O)cc1 | nt | nt | 75.4* | nt | nt | nt
O=C1N=c2ccccc2=C1c1sc(=S)n(-c2ccc(C(=O)O)cc2)c1O | nt | nt | 100.0* | nt | nt | nt
Cc1cc(=O)oc2c1ccc1oc(/C(=N\O)c3ccc(Cl)cc3)c(C)c12 | nt | nt | -1.9 | nt | nt | nt
SMILES | FXIIa inh mix | TNAP act DEA | HePTP inhibitor | D1 allo mod | Calb biofilm kill | FXIa inh mix
COc1ccccc1NC(=O)c1ccc(C(=O)c2c(C)cc(C)cc2C)cc1 | nt | nt | 9.1 | nt | nt | nt
CCCN1CCC(=NNC(=O)CCC(=O)NN=C2CCN(CCC)CC2)CC1 | nt | nt | -8.2 | nt | nt | nt
CCN(CC)C(=O)CSc1nc2c(sc(=S)n2Cc2ccco2)c(=O)n1-c1ccccc1 | nt | nt | nt | nt | -4.9 | nt
O=C(Nc1ccc2c(c1)OCO2)c1cnn2c(C(F)(F)F)cc(-c3cccs3)nc12 | nt | nt | 3.8 | nt | nt | nt
CC(=O)N1CCc2cc(NC(=O)c3ccc(C)cc3)ccc21 | 10.9 | 0.9 | -9.1 | -2.59* | -2.8 | 2.6
CCOC(=O)c1ccc(N2NC(=O)/C(=C/c3cccc(OC)c3O)C2=O)cc1 | nt | nt | 55.4* | nt | nt | nt
CCOC(=O)C1CCN(C2CC(=O)N(c3cccc(Br)c3)C2=O)CC1 (stereo unspecified) | nt | nt | -0.8 | nt | nt | nt

Compound activity deposited in PubChem by several laboratories.
